Screening data as filed in PubChem.
p53 reactivator – mutant p53 re-activation in reporter cells. H1299 p53-A138V BP100-luciferase reporter, luminescence, 24 h. Potency, µM (highest dose often 92.2 µM), for the others: at the top dose activity change, positive = activation, most hits filed as activators. actives 0.063% (n = 320,000); further: potency means the concentration at half of the fitted maximal effect; % of control where 0% means no effect; nearly all actives have a fitted effect of over 45% in size
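H1299 (p53-null), stable ts p53-A138V + BP100-Luc; 1000 cells/well, Opti-MEM/10% FBS; cpd 4 pt, 1:5; 24 h, 37 deg C, 5% CO2; detection reagent 10 min RT; luminescence.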
LDHA inh – LDHA (human) enzyme inhibition | activity change, % (values are at about 110 or 230 µM) | actives 0.15% (n = 480,000) | AID 1347041 | purified LDHA, NADH/diaphorase-resazurin fluorescence; hits give low values; in the data active means activity change below about -30%; inconclusive means mostly about -25% to -30%;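 further: plate controls were DMSO wells for no effect and wells without enzyme for full effect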
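Human LDH5 (2 nM) was incubated with 0.06 mM NADH and 0.2 mM pyruvate for 5 min at room temperature in Tris pH 7.4. Remaining NADH was coupled through diaphorase/resazurin, and resorufin fluorescence was read at 0 and 20 min.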
GLP-1R inv ag – GLP-1 receptor (human) inverse agonism; Potency, µM (titrated, usually from 38.3 µM), without a hit: top-dose activity change, negative = inhibition, actives largely listed as inhibitors; AID 624417; HEK293 GLP-1R CRE-luciferase, luminescence, 24 h; GLP-1R form is constitutively active; actives 1.6% (n = 410,000); P43220; further: potency means the concentration at half of the fitted maximal effect; on the % scale 0 is the no-effect control and ±100 the full control effect; nearly all actives have a fitted effect of over 55% in size
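HEK293 cells stably co-expressing constitutively active GLP-1R and a cAMP-responsive luciferase reporter were seeded in DMEM with 10% Nu serum, given compounds after 12 h, and incubated 24 h at 37 deg C. Luminescence was then read.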
GLP1R ag – GLP-1 receptor (human) agonism; HEK293 GLP-1R CRE-luciferase, luminescence, 4-6 h; cells express a hypersensitive GLP-1R form; Potency, µM (titrated, usually from 45.6 µM), inactives show top-dose activation, usual class: activators; P43220; actives 0.007% (n = 380,000); further: potency means the concentration at half of the fitted maximal effect; % of control where 0% means no effect
ClpP mod – qHTS Assay for Activators of ClpP; ATP-dependent Clp protease proteolytic subunit (Bacillus subtilis (strain 168)), P80244; AID 651965, 2013; Potency, µM (doses to about 57.5 µM), for inactives: top-dose activity change, negative = active; purified B. subtilis ClpP, FRET peptide cleavage, 20 min; actives 1.9% (n = 340,000); active means well fitted falling curve with a large enough effect; inconclusive means small, poorly fitted or top-dose-only effect; inactive means no such curve, though single readings can be large or run the other way; further: potency means the concentration at half of the fitted maximal effect; the source files actives as falling curves though it sought activators and does not explain the sign; nearly all actives have a fitted effect of over 65% in size
Target sequence (P80244 whole entry, looked up): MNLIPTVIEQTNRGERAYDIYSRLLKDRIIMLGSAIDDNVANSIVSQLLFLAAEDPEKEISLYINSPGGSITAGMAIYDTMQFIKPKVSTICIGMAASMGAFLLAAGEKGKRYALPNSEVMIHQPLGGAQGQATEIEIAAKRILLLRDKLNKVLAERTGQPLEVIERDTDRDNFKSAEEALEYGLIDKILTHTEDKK
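Buffer: 100 mM Tris/HCl pH8, 100 mM KCl, 0.05% low protease BSA, 2.5% glycerol, 0.01% Tween-20. ClpP 10 microg/mL final; 20 min RT; delta FRET normalized to ADEP and DMSO controls.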
GLP1R cytotox – cytotoxicity counter-screen for GLP-1 receptor inverse agonists; AID 624418; Potency, µM (titrated, usually from 38.3 µM), without a hit: top-dose activity change, negative = inhibition, usual class: inhibitors; actives 0.13% (n = 410,000); HEK293 cAMP-luciferase reporter cells, luminescence, 24 h;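 further: loss of luciferase light is scored as toxicity; potency means the concentration at half of the fitted maximal effect; on the % scale 0 is the no-effect control and ±100 the full control effect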
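Cells in DMEM/10% Nu serum/1% pen-strep, 1536-well format. Pre-incubated 12 h, dosed with 23 nL compound, incubated a further 24 h. Luciferase detection, 12 min at room temp, luminescence.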
* marks the source's active call; other numbers are inactive results; u = inconclusive; x = no result given; ! = not confirmed by another sample; [ ] = remark or other dose. Hits are enriched below; roughly 2.9% of the tested compounds scored in any of these assays. Unless noted, the call rests on the fitted dose curve; in most records, active means well fitted curve in the direction sought with a large enough effect; inconclusive means small, poorly fitted or top-dose-only effect, or another doubt; inactive means no such curve, though single readings can be large; an effect the other way counts as inactive or inconclusive.

SMILES	p53 reactivator	LDHA inh	GLP-1R inv ag	GLP1R ag	ClpP mod	GLP1R cytotox
COc1ccc(NC(=O)CCCCCNC(C)=O)c2cccnc12	x	-9	x	x	x	x
COc1ccc(-c2nc(-c3ccccc3)c(-c3ccccc3)[nH]2)cc1Br	x	-5	u	x	1%	20%
Cc1cc(Cl)ccc1OCC(=O)N(Cc1ccco1)Cc1ccccc1F	x	1	11µM*	x	-1%	7%
Cc1ccc(-c2ccc(CCC(=O)O)n2CC2CCCO2)cc1 (centres undefined)	-2%	-1	0%	4%	25µM*	4%
N#Cc1nc(-c2ccc(OCc3ccc(Cl)cc3)cc2)oc1N1CCC(C(N)=O)CC1	8%	-15	0%	-6%	5µM*!	5%
Cc1ccc(S(=O)(=O)/C(C#N)=C/c2c(N3CCN(Cc4ccccc4)CC3)nc3ccccn3c2=O)cc1	-4%	-1	2%	1%	-4%	-2%
COc1cc(C)ccc1S(=O)(=O)NC(=O)C1(C)CCN1C(=O)C1(c2ccc(Cl)cc2)CCC1 (centres undefined)	x	1	-14%	1%	1%	6%
COc1ccc(-c2ccc(SCC(=O)NCC3CCCO3)nn2)cc1OC (centres undefined)	2%	-5	-9%[0.307 µM]	u	1%	0%[0.307 µM]
O=C(NCc1ccccc1F)c1ccc2c(c1)OCO2	u	-9	-7%	0%	-9%	-3%
Cn1c(=O)c(=O)n(C)c2cc(N3CCCC3)c(NC(=O)c3ccc(C(C)(C)C)cc3)cc21	x	18	-6%	x	35µM*	18%
O=C(Oc1cncc(Cl)c1)c1sccc1Cl	x	-1	4%	-5%	x	10%
Cc1c(C(=O)N2CCN(c3ccc([N+](=O)[O-])cc3)CC2)sc2ncn(CC(=O)N3CCOCC3)c(=O)c12	-2%	3	-11%	10%	x	u
Cc1ccc(Nc2nc3c(S(=O)(=O)c4ccccc4)nnn3c3ccc(Cl)cc23)c(C)c1	x	-1	1%	x	-16%	9%
CCCc1cc(-c2n[nH]c(=S)n2CC(C)C)cs1	-3%	-3	-20%	8%	-8%	5%
O=C(Cc1c(O)c2ccccc2[nH]c1=O)NC1CCCCCCC1	-2%	-6	0%	8%	32µM*	-1%
CC(C)(C)c1ccc(C(=O)C[n+]2ccccc2Cl)cc1	x	-52*	x	x	-18%	x
Cc1ccnc(NC(=S)Nc2cccc([S+](=O)([O-])Nc3ccccc3F)c2)c1	x	-4	x	x	x	x
CCCc1nn(C)c2c(=O)[nH]c(-c3ccccc3OCC)nc12	6%	-2	8%	-11%	20µM*	-1%[1.53 µM]
Cc1ccc(CC(=O)N2CCN(c3ccccn3)CC2)cc1	5%	-7	-2%	3%	22µM*	7%
CC1(Cc2ccccc2OC(F)(F)F)C(=O)Nc2cc(-c3ccccc3Cl)ccc21 (centres undefined)	x	-7	5.6µM*	5%	-1%	u
CCC1S/C(=N/N=C/c2ccco2)N(Cc2ccccc2C)C1=O (centres undefined)	12%	-4	u	14%	1%	-5%
NS(=O)(=O)c1cccc(NC(=S)NC(=O)C23CC4CC(CC(C4)C2)C3)c1	u	-6	1.3µM*	10%	-1%	-16%
COc1ccccc1C=CC(=O)C=Cc1ccccc1OC	x	-1	u	-4%	28µM*	-17%
Cn1c(-c2c(N)n(C3CCCC3)c3nc4ccccc4nc23)nc2ccccc21	10%	-1	4µM*	0%	u	334%
Fc1ccccc1N1CCN(c2cnc3ccccc3n2)CC1	x	5	10µM*	0%	-3%	-3%
